In PubChem BioAssay AID485297 (National Center for Advancing Translational Sciences (NCATS), 2010):
The campaign covered roughly 320,000 compounds. About 9,100 (2.8%) were called active. Roughly 3% stayed inconclusive and do not appear here. What follows is part of a selection rich in actives, with near analogues and random picks from the rest. Values without a mark were called inactive. The call rests on the fitted dose curve; in most records, active means well fitted activation curve with a large enough effect; inconclusive means small, poorly fitted or top-dose-only effect; inactive means no such curve, though single readings can be large or run the other way.

Experiment: qHTS Assay for Rab9 Promoter Activators; further: nearly all actives have a fitted effect of over 60% in size; on activation, negative = inhibition: % of control where 0% means no effect
Details: Huh7 Rab9 promoter-luciferase reporter, luminescence, 24 h; series mostly up to 9.22 µM; activation, negative = inhibition: at the top concentration
Method in brief: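 Using Huh7 cells stably transfected with Rab9 promoter–luciferase, compounds were incubated 24 h at 37 °C, 5% CO2; luciferase luminescence was read 10 min after reagent addition.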
Potency means the concentration at half of the fitted maximal effect.

SMILES	activation, negative = inhibition	Potency
COc1cccc(CC(=O)Nc2nc(-c3ccc(OC)c(OC)c3)cs2)c1	-3.51%	–
Cc1cc(NC(=O)CN2C(=O)NC(CCc3ccccc3)C2=O)no1 (configuration not stated)	-0.496%	–
CCCC(=O)N1c2ccc(-c3csc(N)n3)cc2CC1C (configuration not stated)	–	2.82 µM (active)
O=C(CNC(=O)c1ccccc1Br)NCCSc1ccc(Br)cc1	-4.71%	–
CC(=O)c1sc(N)nc1C	0.837%	–
COCCCNC(=O)COc1cc(C)c(Cl)c(C)c1	-1.29%	–
O=C(COC(=O)c1cc(=O)[nH]c2ccccc12)NCc1cccc(Cl)c1	1.13%	–
Cc1nc2ccccc2cc1C(=O)N/N=C/c1ccc([N+](=O)[O-])cc1	-2.69%	–
Cc1ccc(NC(=O)c2cccs2)cc1S(=O)(=O)N(C)C	17.2%	–
CC(=O)c1ccc(NC(=O)c2cc(-c3cccs3)on2)cc1	-1.85%	–
Cc1ccc(S(=O)(=O)N2CCN(C(=O)COC(=O)c3c(C)noc3C)CC2)c(C)c1	-0.946%	–
Cc1cc(Cl)ccc1OCc1nc(-c2ccncc2)no1	–	2.82 µM (active)
CCn1c(=O)c(=O)n(CC)c2cc(N3CCCCC3)c(NC(=O)c3ccc(Cl)cc3)cc21	-3.75%	–
N#CC(=C1CCCC1)c1nc(-c2ccc(Cl)cc2)cs1	–	3.16 µM (active)
CSCCNC(=O)c1ccc2nc(Cc3ccccc3F)oc2c1	–	2.82 µM (active)
COc1ccccc1OCCOc1ccc(/C=N/n2cnnc2)cc1	3.87%	–
COc1ccc(Br)cc1C(=O)NC(=S)Nc1cc(-c2nc3ccccc3[nH]2)ccc1C	-4.21%	–
CC(Sc1nnc(C2CC2)n1C1CC1)C(=O)Nc1ccc(C(N)=O)cc1 (configuration not stated)	-0.304%	–
CC(=O)c1ccc(NC(=O)CSC(=S)N2CCCC2)cc1	12.2%	–
Cc1cccc(NS(=O)(=O)c2ccc(C)c(C(=O)NCC(c3ccccc3)N(C)C)c2)c1 (configuration not stated)	-1.19%	–
CCC(C)C(N=C1NS(=O)(=O)c2ccccc21)C(=O)N1CCC(C)CC1 (configuration not stated)	3.36%	–
Clc1cccc(N=C2NN=C(c3ccc4c(c3)OCCO4)CS2)c1	–	3.55 µM (active)

SMILES	activation, negative = inhibition	Potency
C=CCN1CCN(C(=O)CCCc2ccccc2)CC1	–	0.1 µM (active)
O=C(NCc1ccccc1CN1CCCC1)C1CCN(S(=O)(=O)c2ccc(Cl)cc2)CC1	-2.56%	–
Cc1ccc(-n2nc3cc(C)c(NC(=O)c4cccnc4)cc3n2)cc1	–	3.55 µM (active)
O=C(Nc1ccccc1N1CCOCC1)c1ccncc1	-3.82%	–
Cc1nc(-c2ccc([N+](=O)[O-])cc2)c(-c2ccccc2)o1	0.201%	–
COc1ccc(C(=O)NCc2nnc(SCC(=O)Nc3cccc(OC)c3)o2)cc1	-2.44%	–
CC1(C(=O)OCC(=O)Nc2ncc(Cl)cc2Cl)CC1(Cl)Cl (configuration not stated)	-3.32%	–
CCCc1nnc(NC(=O)c2cc(OC)cc(OC)c2)s1	4.08%	–
COc1ccc(CCCc2nnc(SCc3nc4ccccc4c(=O)[nH]3)n2C)cc1	-0.291%	–
CCCCOC(=O)c1[nH]c(C)c(C(=O)OC)c1C	–	2.82 µM (active)
Cc1sc2ncnc(N3CCC(C(=O)Nc4ccc(F)cc4Cl)CC3)c2c1C	-1.62%	–
O=C(CN(C(=O)CCC(=O)Nc1nccs1)c1ccc(F)cc1)NCc1ccc2c(c1)OCO2	2.57%	–
Clc1cccc(Cl)c1Cn1nnc(-c2cccs2)n1	–	2.82 µM (active)
COCc1nnc(NC(=O)c2ccc3c(c2)OCO3)s1	–	2.82 µM (active)
CCCc1cc(C(=O)Nc2ccc(C(=O)OC)cc2)cs1	24.7%	–
CC(=O)Nc1ccc(NC(=O)COC(=O)c2ccccc2C(=O)c2ccccc2)cc1	-6.29%	–
COc1ccc2c3c(c(=O)oc2c1)C1O[C@](CCCCN2C(=O)c4ccccc4C2=O)(Cc2c1ccc1ccccc21)O3	-1.17% [at 1.84 µM]	–
COc1ccc(S(=O)(=O)N2CCC(C(=O)OCC(=O)c3ccccc3)CC2)cc1[N+](=O)[O-]	-4.69%	–
c1cnc(Nc2nc(-c3ccc4ccccc4c3)cs2)nc1	–	0.282 µM (active)
COc1ccc(/C=C2\SC(=O)N(CCC(=O)NCCCn3ccnc3)C2=O)cc1	29.9%	–
Cc1[nH]c2ccccc2c1C(=O)C(C)Sc1nnc(C2CC2)o1 (configuration not stated)	-3.47%	–
COc1ccc(S(=O)(=O)N2CCOCC2)cc1NC(=O)Cc1c(F)cccc1Cl	0.109%	–

SMILES	activation, negative = inhibition	Potency
CC1CCCN(c2ccc(C(=O)NCCc3ccccc3)cn2)C1 (configuration not stated)	–	2.51 µM (active)
COc1ccccc1C(=O)NCC(=O)OCC(=O)Nc1nnc(-c2ccccc2)o1	-0.991%	–
COc1ccc(C2COC(=O)C2=N)c(NC(=O)c2ccccc2)c1 (configuration not stated)	-5.53%	–
O=C(Nc1ccccc1N1CCN(c2ccccc2)CC1)c1cccc(F)c1	-3.36%	–
Cc1ccc(NC(=O)Nc2ccc3oc(C)nc3c2)cc1	–	1.58 µM (active)
O=C(/C=C/c1ccc(Cl)cc1)Nc1ccc(S(=O)(=O)Nc2ncccn2)cc1	-0.0735%	–
CCOC(=O)c1c(C)[nH]c(C(=O)NCCN2CCOCC2)c1C	-1.3%	–
Cc1cc(C)c(S(=O)(=O)N2CCC(C(=O)OCc3c(C)noc3C)CC2)c(C)c1	2.51%	–
Cc1nn2c(=O)cc(COC(=O)c3ccc(NC(=O)C(C)(C)C)cc3)nc2s1	-12.2%	–
Cc1ccc(Cn2ccc(NC(=O)C3C4CCC(C4)C3C(=O)O)n2)cc1 (configuration not stated)	-0.0059%	–
CC(=O)Nc1ccc(S(=O)(=O)N2CCN(S(=O)(=O)c3cccs3)CC2)cc1	-6.37%	–
CCOc1ccc(C(=O)Nc2ccncc2)cc1	24.6%	–
O=C(c1cc(COc2ccc(F)c(F)c2)on1)N1CCOCC1	23.1%	–
Cc1ccnc(NC(=O)c2ccco2)n1	-3%	–
Cc1cc(C(=O)OCC(=O)Nc2nnc(C(C)C)s2)c2ccccc2n1	1.65%	–
O=C(CSc1ccccc1)Nc1cccc(S(=O)(=O)N2CCCCC2)c1	-0.555%	–
c1ccc2sc(NN=C3CCCC3)nc2c1	–	0.631 µM (active)
CC(C)COC(=O)c1ccc(NC(=O)C2C3C=CC(C3)C2C(=O)O)cc1 (configuration not stated)	–	2.24 µM (active)
O=C(CNC(=O)c1cccs1)N/N=C/c1cccc(Br)c1	3.62%	–
C[C@@H](NC(=O)c1nc[nH]c1C(=O)N1CCN(C(=O)OC(C)(C)C)CC1)c1ccccc1	-3.53%	–
COc1cc(C(=O)OCC(=O)NC23CC4CC(CC(C4)C2)C3)cc(OC)c1OC	-5.87%	–
O=c1c(-c2ccccc2)coc2c(CN3CCOCC3)c(O)ccc12	0.818%	–

SMILES	activation, negative = inhibition	Potency
COc1cc(C(=O)OCc2ccc([N+](=O)[O-])cc2)cc(OC)c1OC	-2%	–
CN1CCN(c2ccc(NC(=O)c3ccc4c(c3)OCCO4)cc2Cl)CC1	–	2 µM (active)
CCCCN(CC)C(=O)c1ccccc1Oc1ccccc1	-13.1%	–
O=C(NNc1ncnc2c1cnn2-c1ccccc1)c1ccco1	-4.14%	–
CCN(CC)c1nc(-c2ccccc2)cc(C(F)(F)F)c1C#N	-1.99%	–
CCCn1c(N)c(N(CCOC)C(=O)C2CCCC2)c(=O)[nH]c1=O	0.7%	–
CC(C)CNC(=O)c1cc(-c2ccc(Br)cc2)on1	–	3.55 µM (active)
COc1ccc2nc(NC(=O)NC3CCCCC3)sc2c1	–	2 µM (active)
CC(=O)c1cccc(S(=O)(=O)N2CCC(n3nnc4cc(F)ccc43)CC2)c1	-2.95%	–
CCOc1cccc(-n2nnnc2-c2ccc(OC)cc2)c1	-39.7%	–
CN(C1CCS(=O)(=O)C1)S(=O)(=O)c1ccc2ccccc2c1 (configuration not stated)	0.342%	–
CCOC(=O)C1CCCN(C(=O)c2ccc(C)c(S(=O)(=O)N3CCCCC3)c2)C1 (configuration not stated)	-3.63%	–
NC(=O)COC(=O)/C=C/c1ccc2ccccc2n1	1.99%	–
Cc1ccc(C(=O)OCC(=O)NCc2cc(C)c(O)c(C)c2)cc1S(=O)(=O)N1CCCCC1	-8.65%	–
CCN(CC)S(=O)(=O)c1ccc(CNC(=O)CN2C(=O)NC3(CCc4ccccc43)C2=O)cc1 (configuration not stated)	-4.71%	–
COc1cc(SC)ccc1C(=O)NCCOc1ccccc1Cl	–	3.98 µM (active)
O=C(NCCc1ccc(C(F)(F)F)cc1)c1ccc2c(c1)OCO2	0.109%	–
C/C(=N\Nc1ncc(Cl)cc1Cl)c1cccs1	–	1.26 µM (active)
S=C(NCc1cccnc1)Nc1ccc(Cl)cc1Cl	2%	–
Cc1ccc(NC(=O)C(C)Sc2nnc(C3CC3)n2C2CC2)cc1S(=O)(=O)N1CCOCC1 (configuration not stated)	-1.7%	–
N#Cc1c(NC(=O)CCCl)sc2c1CCCCC2	0.735%	–
O=C(Nc1ccc(Br)cn1)C1CCN(S(=O)(=O)c2cccs2)CC1	-29.7%	–

SMILES	activation, negative = inhibition	Potency
COC(=O)c1sc(NC(=O)c2csc3c2CCCC3)nc1C	–	3.98 µM (active)
Cc1cc(C(C)(C)C)n2nc(C)c(-c3ccccc3)c2n1	-0.824%	–
CCOC(=O)c1ccc(NC(=O)C2CC(=O)N(c3ccc4c(c3)OCCO4)C2)cc1 (configuration not stated)	-3.72%	–
O=C(Nc1ccn(Cc2ccccc2)n1)c1n[nH]c([N+](=O)[O-])c1Cl	–	0.355 µM (active)
CN(CC(=O)Nc1ccc(F)c(F)c1F)C(=O)C1CC(=O)N(C2CCCC2)C1 (configuration not stated)	-3.87%	–
O=C(OCC(=O)N1CCN(C(=O)c2ccco2)CC1)c1ccc(Cl)c(Cl)c1	-2.48%	–
CCN(CC)CCN1C(=O)C(=O)/C(=C(/O)c2ccccc2)C1c1ccccc1F (configuration not stated)	-0.0008%	–
COc1ccc2c(c1)c(C(=O)N/N=C/c1cccs1)c(C)n2C	-6.43%	–
O=C(CSc1nc2ccccc2c(=O)n1-c1ccc(F)cc1)NC1CC1	-4.04%	–
O=C(Nc1cc(-c2nc3ncccc3o2)ccc1Cl)c1ccco1	13.9%	–
O=C(Nc1cccnc1)c1cc(Cl)ccc1Cl	0.754%	–
O=C(COc1ccccc1Cl)N1N=C(c2cccs2)CC1c1ccco1 (configuration not stated)	0.112%	–
CCOC(=O)C(C)N(c1ccccc1Cl)S(C)(=O)=O (configuration not stated)	-1.61%	–
CCCCC(CC)C(=O)Nc1ccc(Cl)cn1 (configuration not stated)	-2.96%	–
C=CC(=O)OCCOCCOCCOCCOC(=O)C=C	1.04%	–
CC(=O)c1cc(C#N)c(SCC(=O)Nc2nccs2)nc1C	–	1.26 µM (active)
CC1CCN(C(=O)COC(=O)CCC(=O)c2cccs2)CC1	-6.38%	–
COc1ccc(Nc2nc(-c3ccccc3)cs2)cc1	–	2.51 µM (active)
O=C(OCC(=O)N1CCCC1)c1ccc(Cl)nc1	-0.804%	–
